This is an account of results in PubChem BioAssay AID2685 (National Center for Advancing Translational Sciences (NCATS), 2010).

Hit rate of the full screen: of about 320,000 compounds, about 2,100 (0.66%) were called active. Another 53% or so got no clear call; they are omitted. The sample holds actives, similar compounds and a random draw of the others, so the mix is not that of the screen. Calls come from the whole dose curve; as a rule, active = well fitted inhibition curve with a large enough effect in the signal ratio, with a control signal flat (not every such curve was filed as active); inconclusive = small, poorly fitted or top-dose-only effect, or effect the other way, or a change in a side signal; inactive = flat fitted curve, though single readings scatter; the % refers to the signal ratio.
Potency is the fitted concentration of half-maximal effect.

The nature of this experiment: qHTS Assay for Lipid Storage Modulators in Drosophila S3 Cells.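 For cell number change: cells counted by Cell Tracker Red CMTPX staining in the red channel.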 For lipid storage change, negative = inhibition: % is set by controls: 0 for no effect and ±100 for the full control effect. Conditions: BODIPY lipid droplet fluorescence, 18-24 h, cells fed with added oleic acid; cell number change: measured here: cell count max response; series mostly up to 46.1 µM; lipid storage change, negative = inhibition: at the top concentration. In outline: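 Laser-scanning cytometry quantifies lipid droplet accumulation (500–530 nm total intensity; droplet/cell object ratio) in oleic acid-fed (400 uM added) Drosophila S3 cells treated with a concentration series. 20 uM Triacsin C defined 100% inhibition.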
For the molecule `CC(=O)Nc1ccc(NC(=O)Cn2c(=O)n(-c3ccc(C)cc3)c(=O)c3oc4ccccc4c32)cc1`, the “lipid storage change, negative = inhibition” value was -4.89% (inactive) and the cell number change was -4.98%. For the molecule `CCCOc1ccc(CCC(=O)O)cc1`, the result was inactive and the cell number change was 1.83%. With `CC1(C)CC(=O)c2cc(NC(=O)c3ccccc3)c(=O)oc2C1`, the “lipid storage change, negative = inhibition” value was 3.26% (inactive) and the cell number change worked out at 6.08%. Regarding `O=C(O)c1ccccc1C(=O)N1CCN(C(=O)c2ccccc2Cl)CC1`, the “lipid storage change, negative = inhibition” value is 2.44% (inactive) and the cell number change amounted to 18.7%. For `COCCCNC(=O)c1c(-c2ccccc2)noc1C`, the “lipid storage change, negative = inhibition” value was 9.31% (inactive) and the cell number change was determined as 19.6%. On to `Cc1ccc(S(=O)(=O)Cc2nnnn2-c2ccccc2)cc1`, for which the “lipid storage change, negative = inhibition” value was -12% (inactive) and the cell number change is -3.66%.

For `CCCCn1c(CN2CCN(c3ccc(F)cc3)CC2)nc2c1c(=O)n(C)c(=O)n2C`, the “lipid storage change, negative = inhibition” value is 5.72% (inactive) and the cell number change was found to be 2.55%.

With `O=C(Nc1cccc(C(=O)Nc2cccc(Br)c2)c1)c1ccccc1`, the Potency is 5.8 µM (active) and the cell number change is 0.351%.

With `O=C(NC(=S)Nc1ccc(S(=O)(=O)Nc2nccs2)cc1)c1ccccc1F`, the “lipid storage change, negative = inhibition” value was 0.875% (inactive) and the cell number change turned out to be 13%.

Take `CCOc1cc(C2C(C#N)=C(N)OC(C)=C2C(C)=O)cc(Br)c1O` (configuration not stated): the Potency is 8.2 µM (active). On to `CCn1cc(C(=O)NCC(OC)OC)c(=O)c2cc(S(=O)(=O)N3CCOCC3)ccc21`, for which the call was inactive. In the case of `O=C(c1cccc([N+](=O)[O-])c1)N1CCN(c2cccc(Cl)c2)CC1`, the molecule was classed as inactive. As to `CCCc1cc(=O)c2c(O)cccc2o1`, the outcome was inactive and the cell number change is -3.96%. With `O=C(Nc1cccc2ncccc12)c1cccnc1`, the “lipid storage change, negative = inhibition” value was 42.3% (inactive) and the cell number change was 4.51%.

For `COc1cccc(CC(=O)Nc2nc3c(s2)C(=O)CC(C)(C)C3)c1`, the “lipid storage change, negative = inhibition” value was 6.69% (inactive). Take `Cc1c(C)c2ccc(OCC(=O)N3CC[C@@]4(O)CCCC[C@H]4C3)cc2oc1=O`: the “lipid storage change, negative = inhibition” value is -15.4% (inactive) and the cell number change is 0.17%.

Turning to `C=CCNC(=S)NNC(=O)C(CCCC)CC(O)COCC(C)C` (configuration not stated), the “lipid storage change, negative = inhibition” value was 7.02% (inactive) and the cell number change was 6.35%.

As to `O=C(NCCOc1nc(N2CCCCC2)nc(N2CCCCC2)n1)Nc1ccccc1`, the “lipid storage change, negative = inhibition” value is -1.62% (inactive) and the cell number change was found to be 0.327%. Take `COc1ccc(C(=O)NCC(=O)NCCc2c[nH]c3ccccc23)cc1OC`: the “lipid storage change, negative = inhibition” value was 5.27% (inactive) and the cell number change came to 7.36%.

In the case of `O=C(NCCCn1ccnc1)c1cc2cc([N+](=O)[O-])ccc2oc1=O`, the “lipid storage change, negative = inhibition” value is 19.8% (inactive) and the cell number change was found to be 15.7%. Turning to `COc1ccccc1CCC(=O)Nc1cccc(S(=O)(=O)N2CCOCC2)c1`, the “lipid storage change, negative = inhibition” value is 16.2% (inactive) and the cell number change was 12.7%. For `COC(=O)c1ccc(C2c3[nH]c4ccccc4c3C[C@H]3C(=O)N(C4CC4)CC(=O)N23)cc1` (some centres not stated), the “lipid storage change, negative = inhibition” value was 12.4% (inactive) and the cell number change was found to be -1.73%. On to `C/C(=N\NC(=O)c1ccc(-c2ccccc2)cc1)C1C(=O)c2ccccc2C1=O`, for which the “lipid storage change, negative = inhibition” value is -10.9% (inactive) and the cell number change is 2.31%. The corresponding values for `CCOC(=O)CN(C(=O)CSc1nnc(-c2ccncc2)n1CCCOC)c1ccccc1` are -0.702% (inactive) and -3.7%. For `COc1ccc(Br)cc1C(=O)O` the same measures were -3.81% (inactive) and 9.36%. As to `COc1ccc(C(=O)N2CCCC(CCC(=O)N3CCN(c4ccccn4)CC3)C2)cc1` (configuration not stated), the Potency is 8.2 µM (active) and the cell number change was -15.8%. Turning to `CC(=O)NCCC(=O)Nc1ncc(S(=O)(=O)c2ccc([N+](=O)[O-])cc2)s1`, the “lipid storage change, negative = inhibition” value was 17.1% (inactive) and the cell number change amounted to 18.8%. For `CCN(CC)CCCNC(=O)c1[nH]c(C)c(C(=O)NC2CCCCC2)c1C`, the Potency was 25.9 µM (active) and the cell number change came out at -5.4%. With `O=C(Nc1cccc(NC(=O)c2ccc(Br)o2)n1)c1ccc(Br)o1`, the call was inactive and the cell number change was -4.87%. Turning to `COc1ccc(NC(=O)Nc2ccc(CC(=O)O)cc2)cc1`, the Potency is 0.116 µM (active) and the cell number change came out at -22.2%. As for `S=C(NCc1ccccc1)N1CCn2cccc2C1c1ccncc1` (configuration not stated), the “lipid storage change, negative = inhibition” value was 5.38% (inactive) and the cell number change is 5.96%. In the case of `O=C(OCc1nc(-c2ccccc2Cl)no1)c1ccco1`, the result was inactive and the cell number change was 1%. On to `O=C(COC(=O)/C=C/c1ccccc1)NCc1ccccc1Cl`, for which the “lipid storage change, negative = inhibition” value is 0.13% (inactive). Turning to `CCOC(=O)C1=C(C)NC2=C(C(=O)c3ccccc32)C1c1cccc2ccccc12` (configuration not stated), the Potency is 16.4 µM (active) and the cell number change stood at -15.2%. In the case of `COC(=O)CNC(=O)C12CC3(C)CC(C)(CC(C)(C3)C1)C2`, the “lipid storage change, negative = inhibition” value was -1.63% (inactive) and the cell number change was -2.27%.

Consider `COc1ccccc1CNC(=O)CN(C)S(=O)(=O)c1ccc2c(c1)c(=O)n(C)c(=O)n2C`, for which the Potency is 9.2 µM (active).

As for `O=C(Oc1ccc(/C=N/O)cc1)c1ccccc1Cl`, the “lipid storage change, negative = inhibition” value was 14.4% (inactive) and the cell number change was found to be -11.5%. Take `COc1ccc(OCCCC(=O)Nc2cccc([N+](=O)[O-])c2)cc1`: the “lipid storage change, negative = inhibition” value is -0.331% (inactive) and the cell number change was 10.1%. As to `CCCCC[C@H]1CN(C2CCCCC2)C(=O)[C@@H]1CC(=O)NCc1ccccc1`, the Potency was 16.4 µM (active) and the cell number change is -8.08%. Consider `O=C(Nc1ccc(Cl)c([N+](=O)[O-])c1)c1ccc2c(c1)OCCO2`, for which the outcome was inactive and the cell number change was determined as 0.135%. As to `O=S(=O)(c1ccccc1)c1nc(-c2ccccc2)oc1N1CCCC1`, the “lipid storage change, negative = inhibition” value is 1.16% (inactive). In the case of `COc1cccc(CN2CCSCC2)c1OC`, the call was inactive and the cell number change is 10.1%. Regarding `COc1cc(C(=O)NCc2nnc(SCC(=O)Nc3cc(C)cc(C)c3)o2)cc(OC)c1OC`, the “lipid storage change, negative = inhibition” value was 5.11% (inactive) and the cell number change is 6.53%. In the case of `COc1cc2c(cc1OC)C(=O)N1[C@H]3c4cc(Cl)ccc4OC[C@@H]3[C@H](c3ccccc3)[C@]1(C)C(=O)N2`, the Potency is 2.06 µM (active) and the cell number change was -5.54%.

Regarding `O=C(NC(=S)NCc1ccco1)c1ccccc1`, the “lipid storage change, negative = inhibition” value is 7.18% (inactive) and the cell number change is 2.74%.

With `O=C(CCNS(=O)(=O)c1ccccc1C(F)(F)F)N1CCN(C(c2ccccc2)c2ccccc2)CC1`, the “lipid storage change, negative = inhibition” value was 23.5% (inactive) and the cell number change is 9.11%. In the case of `Cc1ccccc1NC(=O)COC(=O)c1ccc(S(=O)(=O)N2CCCC2)cc1`, the “lipid storage change, negative = inhibition” value is 9.1% (inactive) and the cell number change was 10.7%.
